Assay results from ChEMBL document CHEMBL3988442, “University of Dundee, Small-Polar-MMV Screening Library” (2021).
About 13,000 (27%) of roughly 48,000 compounds showed an effect of 50% or more. Some of the results follow.

Each molecule was assayed on Wolbachia pipientis (assay: Anti-Wolbachia Cell-Based Screen). Settings: 5 µM.
Assay type: functional
Parameters: scale not given: in the data most compounds retested in dose-response had high values

| SMILES | Percent Effect |
| --- | --- |
| Cn1c(C(=O)NCC2(N)CCCC2)cc2ccccc21 | 105.3% |
| CC(=O)c1ccc(NC(=O)NCc2cccc(N(C)C)n2)cc1C | -13.49% |
| COCCOc1ncccc1C(=O)N1CCCn2ncnc21 | -1.947% |
| Cc1ccc(C)c(C(=O)NCC(c2cccn2C)N2CCCCCC2)c1 (stereo unspecified) | 114.5% |
| Cc1cc(C)nc(N2CC=C[C@@H]2C(=O)NCc2ccc3c(c2)OCO3)n1.Cl | 87.31% |
| CC(C)=CCS(=O)(=O)Cc1noc(CC(C)C)n1 | -4.798% |
| Cl.O=C(C1CCCC1)N1C[C@@H](c2ccsc2)[C@@H]2CN(C3CCCC3)CC[C@@H]21 | 194.4% |
| Cc1noc(C)c1CC(=O)NCC(C(C)C)N1CCOCC1 (stereo unspecified) | -3.487% |
| CN(C)c1ncccc1C(=O)N1CCCC1Cn1cccn1 (stereo unspecified) | 111.6% |
| O=C(O)C(F)(F)F.O=C(c1ccco1)N1C[C@@H]2CCN(c3cccnc3)C[C@@H]2C1 | 15.12% |
| Cc1ccsc1CN1CC[C@H]2OCC[C@@]2(C(=O)N2CCCO2)C1.O=C(O)C(F)(F)F | 103.7% |
| Cc1nn(-c2ccccc2)c(C)c1-c1ccnc(N2CCC(O)CC2)n1 | -6.995% |
| CC(C)c1nc(C2CCCN(C(=O)CS(=O)(=O)C(C)C)C2)no1 (stereo unspecified) | -11.89% |
| CC(O)(CCc1ccccc1)CNC(=O)c1ccsc1 (stereo unspecified) | 16.96% |
| CCOC(=O)C1(CCOC)CCCN(Cc2nccn2CC)C1 (stereo unspecified) | -2.653% |
| Cc1ccc(C(=O)NCCCS(C)(=O)=O)c(=O)[nH]1 | 0.8619% |
| O=C(NS(=O)(=O)c1ccc(F)c(F)c1)c1cscn1 | 8.824% |
| Cc1nc(CN(C)C2CCN(Cc3ccc(C(N)=O)cc3)C2)no1 (stereo unspecified) | 137.1% |
| Cc1nc(O)c2nnn(C[C@H]3CCCN3C(=O)C3CCCC3)c2n1 | 86.1% |
| CC(Cn1cccn1)NC(=O)NCc1cccnc1OC1CCCC1 (stereo unspecified) | 11.91% |
| COCCN1C[C@@H](C)[C@@]2(COCCN(C(=O)c3cccs3)C2)C1.O=C(O)C(F)(F)F | 3.824% |
| CS(=O)(=O)NCc1n[nH]c2c1CCN(C(=O)c1ccsc1)C2 | -6.349% |

| SMILES | Percent Effect |
| --- | --- |
| c1ccc(Cc2noc(-c3ccc(NCC4CCCCO4)nc3)n2)cc1 (stereo unspecified) | 127.1% |
| CN1CCCC1CCn1ccnc1-c1nc(-c2ccccc2)no1 (stereo unspecified) | -1.363% |
| Cc1cnc(C)c(N2CCN(Cc3ccc(C)c(C)c3)CC2)n1 | -24.43% |
| Cn1cc(C(=O)Nc2ccc(CN3CCOCC3)cn2)cn1 | -16.87% |
| Cc1ccc(N2CCCC(N(C)Cc3cc(C)no3)C2)nn1 (stereo unspecified) | 1.683% |
| Cn1nc(C2CCNC2)c2c(C(=O)NCC(F)(F)F)cc(C3CC3)nc21 (stereo unspecified) | 104.4% |
| Cc1occc1C(=O)N1CCC2(CC1)CC(c1cccnc1)C(=O)N2C (stereo unspecified) | -9.568% |
| Cc1ncsc1CN1CCOC(C)(C(=O)N2CCOCC2)C1 (stereo unspecified) | 106.3% |
| Cc1csc(CNC(=O)Cc2ccc3c(c2)OCCO3)n1 | -1.573% |
| COCC(=O)N1CCOC2(CCCN(c3cnccn3)C2)C1.O=C(O)C(F)(F)F (stereo unspecified) | -12.12% |
| Cc1ccc(N2CCCN(C(=O)CC3C=CCC3)CC2)nn1 (stereo unspecified) | 107% |
| Cn1cc(C2(C)CN(C(=O)COc3ccccc3F)CCO2)cn1 (stereo unspecified) | -6.052% |
| CC(=O)N[C@@H](CC(C)C)C(=O)N1CCC(n2cc(CO)nn2)CC1 | -15.95% |
| CN(C)CCNc1cc(-c2ccc[nH]c2=O)c2cc[nH]c2n1 | 6.813% |
| Cc1c(-c2n[nH]c3c2CN(CC2CCOC2)CC3)cccc1C(F)(F)F (stereo unspecified) | -2.371% |
| COc1ccc(-c2nc3c([nH]2)CCNC3C(=O)O)c2ccc(C)nc12 (stereo unspecified) | 11.46% |
| Cc1cscc1C(=O)Nc1cc(CSCCO)ccn1 | -31.68% |
| CNCCCNc1nc(C2CCCC2)nc2c1cnn2C | -5.607% |
| CCOCCCNc1nc2c(s1)c(C)nn2C | 6.024% |
| CSc1nccn1-c1cccc(C(=O)NCC(F)(F)F)c1 | 95.57% |
| O=C(C1CCCC1)N1CCOc2cccc(F)c21 | 1.761% |
| COc1ccc(CNC(Cn2cncn2)c2ccccc2)cc1O (stereo unspecified) | -2.426% |

| SMILES | Percent Effect |
| --- | --- |
| Cc1nc2ccccc2nc1CN1CCCC(Cn2cncn2)C1 (stereo unspecified) | -7.654% |
| COc1cnc(N2CCC(Oc3ccccc3OC)(C(=O)O)CC2)nc1 | -8.18% |
| CCCNS(=O)(=O)c1ccc(C(=O)NC(CC)c2cnn(C)c2)cc1 (stereo unspecified) | -2.749% |
| O=C([C@H]1CC[C@@H]2[C@@H](CCN2c2ncccn2)O1)N1CCCCO1 | 84.25% |
| O=C1CC(c2cccnc2)C2(CCN(C(=O)N3CCOCC3)CC2)N1 (stereo unspecified) | 18.29% |
| O=C(CCNC(=O)c1ccccc1N1CCOCC1)NC1CCCC1 | 3.858% |
| Cc1nnc(SC2CCN(c3sccc3C#N)C2=O)[nH]1 (stereo unspecified) | 106.7% |
| O=C1NCCCCC1NC(=O)N1CCCc2cc(F)ccc21 (stereo unspecified) | -6.196% |
| O=C(NCc1ccccc1Cn1ccnc1)N1CCSCC1 | -1.657% |
| Cc1ccc(CN2C[C@@H]3C[C@H](C(=O)NCC4CC4)N(C)[C@@H]3C2)o1.O=C(O)C(F)(F)F.O=C(O)C(F)(F)F | 102.8% |
| O=C(NCC1(O)CCSC1)c1ccoc1 (stereo unspecified) | 12.35% |
| COc1ncnc2c1CCN(CC1CCOC1)CC2 (stereo unspecified) | -41.04% |
| O=C(c1cscn1)N1CCC(Cn2cc(-c3ccsc3)nn2)CC1 | 2.039% |
| Cc1ccc2c(n1)N(Cc1cccnc1)CCN(C(=O)C1CCC1)C2.O=C(O)C(F)(F)F.O=C(O)C(F)(F)F | -8.761% |
| C=C(C)COc1cccc(C(=O)NC(C)c2nnn[nH]2)c1 (stereo unspecified) | 104.4% |
| Cn1cc(C2CCCN2C(=O)c2cnc(-c3ccccn3)s2)cn1 (stereo unspecified) | 99.88% |
| CCN1CC[C@@]2(C(=O)N(C)C)CCN(C(=O)NC(C)C)CC[C@@H]12 | -5.445% |
| O=C(c1cnccn1)N1CCN(c2ccnc3ccsc23)CC1 | 3.546% |
| CCN(Cc1ccc2c(c1)OCCO2)C(=O)NCc1nc(C)cs1 | -0.008456% |
| Cc1nc(CC(C)C)sc1C(=O)N1CCC(C2(C)OCCO2)CC1 | 1.957% |
| CN(Cc1ncc(C(C)(C)C)o1)C1CCCN(c2cccnn2)C1 (stereo unspecified) | -2.807% |
| Cc1nc(CN2CCN(Cc3cc4n(n3)CCNC4)CC2)cs1 | -7.4% |
